Screening data (PubChem BioAssay)
Shown is part of a subset that was picked to be rich in hits.
VHR inh color – inhibitors of human VHR1 phosphatase (DUSP3). P51452. recombinant VHR phosphatase, colorimetric substrate read-out. inhibition, % at 20 µM. hit rate 0.7% among 50,000. AID 1992; in the data active means inhibition above about 60%
Target sequence (P51452 whole entry, looked up): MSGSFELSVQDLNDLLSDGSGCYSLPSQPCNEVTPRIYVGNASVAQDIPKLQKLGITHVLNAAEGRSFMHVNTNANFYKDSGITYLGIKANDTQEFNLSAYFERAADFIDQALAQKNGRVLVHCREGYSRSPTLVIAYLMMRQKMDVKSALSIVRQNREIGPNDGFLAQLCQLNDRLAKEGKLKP
An asterisk follows results filed as active.

SMILES | VHR inh color
Cc1ccc2cccc(SCc3ccc([N+](=O)[O-])cc3)c2n1 | -1
O=C1CC(N2CCN(c3ccccc3)CC2)C(=O)N1c1ccc(I)cc1 (stereo not given) | -2
Cc1cccc(OCC(=O)Nc2ccccc2C(F)(F)F)c1 | -22
Cc1ccc(OCC(=O)Nc2nc(-c3ccccc3)cs2)cc1C | 93*
Cc1cc(Br)ccc1N1C(=O)/C(=C/c2ccc(N(C)C)cc2)C(=O)NC1=S | 69*
O=C1CC(c2ccc(Cl)cc2)CC2=C1C(c1ccc3c(c1)OCO3)Nc1ccccc1N2 (stereo not given) | -20
CCc1ccccc1OCCCN(CC)CC | 7
NC(=O)c1cc(NC(=O)C(c2ccccc2)c2ccccc2)c(Cl)cc1Cl | -2
O=C(Cn1cc(C=C2C(=O)NC(=S)NC2=O)c2ccccc21)Nc1ccccc1 | 13
O=C1CC(c2ccccc2)CC2=C1C(c1coc3ccccc3c1=O)Nc1ccccc1N2 (stereo not given) | 112*
O=C(c1ccccc1O)N1CCCc2ccccc21 | -42
O=[N+]([O-])c1ccc(S(=O)(=O)N/N=C/c2ccc3c(c2)OCO3)cc1 | -19
O=C(O)C(Cc1ccccc1)N1C(=O)/C(=C/c2ccc(Cl)cc2Cl)SC1=S (stereo not given) | 83*
CSCCNS(=O)(=O)c1ccc(NC(C)=O)cc1 | 3
O=C(COc1ccc(Cl)cc1Br)N1CCN(c2ccccc2)CC1 | -13
CCOC(=O)c1c(-c2ccccc2)oc2ccc(OC(C)C(=O)OCC)cc12 (stereo not given) | 6
CCN1C(=O)/C(=C\c2cccc(OS(=O)(=O)c3ccc(C)cc3)c2)SC1=S | -3
Cc1onc(-c2c(Cl)cccc2Cl)c1C(=O)Nc1ccc(S(N)(=O)=O)cc1 | -7
Cc1cc(NS(=O)(=O)c2ccc(Nc3nc(-c4ccccn4)cs3)cc2)no1 | 3
COc1cccc(/C=C2/C(=O)NC(=S)N(c3cccc(Br)c3)C2=O)c1O | 4
COc1ccccc1/C=N/N=C1/NC(=O)C(CC(=O)Nc2cccc(C)c2C)S1 (stereo not given) | -11
O=C(O)CN(c1cccc(Br)c1)S(=O)(=O)c1ccccc1 | -12
O=C1C(Cl)=CC(=NS(=O)(=O)c2ccccc2)C=C1Br | 72*
CC(C)(C)c1ccc(S(=O)(=O)N/N=C/c2ccc3c(c2)OCO3)cc1 | 111*
O=C(Nc1ccc2c(c1)OCCO2)c1ccc(Br)cc1 | 8
SMILES | VHR inh color
Cc1cc(Cl)ccc1NC1=NCC(C)S1 (stereo not given) | 3
CC(C)(C)N1C(=O)c2ccc(C(=O)c3ccc4c(c3)C(=O)N(C(C)(C)C)C4=O)cc2C1=O | -11
Cc1ccc(-c2csc(NC(=O)C3CC4CCC3C4)n2)cc1 (stereo not given) | -20
O=C1CC(c2ccc3c(c2)OCO3)CC2=C1C(c1ccc(-c3ccccc3)cc1)Nc1ccccc1N2 (stereo not given) | 115*
COc1ccc(C2CC(=O)C3=C(C2)Nc2ccccc2NC3c2cccc(Br)c2)cc1 (stereo not given) | 1
O=C(Nc1ccc(I)cc1)/C(=C\c1cccc([N+](=O)[O-])c1)NC(=O)c1cccs1 | -12
Cc1ccc(Cl)cc1NC(=O)CCC1CCCC1 | 4
CCOC(=O)c1ccc(N2NC(=O)/C(=C/c3cccc(OC)c3O)C2=O)cc1 | -18
CC(C)=C1C(=O)NN(c2ccccc2)C1=O | 83*
COc1ccccc1C1Nc2ccc(C(=O)c3ccccc3)cc2NC2=C1C(=O)CCC2 (stereo not given) | -6
O=C1NCC(O)=C1C=NCCc1ccc(O)cc1 | 9
O=c1nc(/C=C/c2ccc(Cl)cc2)cc(C(F)(F)F)[nH]1 | -10
O=C1NC(=S)NC(=O)C1=Cc1ccc(-c2ccc(C(=O)O)cc2)o1 | 89*
Cn1cccc1CN1CCN(C(=O)c2ccc(F)cc2)CC1 | 3
Cc1cccc(NC(=O)C(C)Oc2ccccc2)c1C (stereo not given) | -39
O=C(O)CCCN1C(=O)/C(=C\c2cccc(O)c2)SC1=S | -48
CCCS(=O)(=O)C(=C(Nc1ccc(OC)cc1)Nc1ccc(OC)cc1)S(=O)(=O)CCC | 2
Cc1nc2cc(-c3ccco3)[nH]n2c(=O)c1C | 2
COc1ccc(/C=C2\SC(=S)N(CCC(=O)OC3CCCCC3)C2=O)cc1 | -7
Cc1cc(OCC(=O)Nc2nc(-c3ccccc3)cs2)ccc1Cl | 82*
O=C1NN(c2ccccc2)C(=O)/C1=C\C=C\c1ccccc1 | -68
CCOc1ccc(C(=O)Nc2ccc(N3CCOCC3)c(Cl)c2)cc1Cl | -11
CC(=O)Nc1ccccc1/C=C/c1ccc2c(C)cc(C)c(O)c2n1 | -30
O=C(Nc1ccc(N2CCOCC2)cc1)c1cccc2c(Br)cccc12 | 3
O=C1C(Cl)=C(N2CCCCC2)C(=O)N1c1ccc(Cl)c(Cl)c1 | 8
